The results in this text go back to PubChem BioAssay.

Assay [1] deals with Albumin (Bos taurus) (UniProt P02769). Description: bovine serum albumin binders on microarray, profiling panel, artefact control for SMM control protein annotation, biochemical, small-molecule microarray, Alexa647 label, 635/667 nm fluorescence (AID 1118).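 Also: score merges 667 nm emission intensity and signal-to-noise per printed compound spot.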 The conditions noted are these: BSA-A647 binding, fluorescence 635 nm, higher = more signal.
Assay [2] can be described thus: small-molecule microarray binders of probe aXIP, primary screen, biochemical, NeuroSMM set, 635/667 nm fluorescence (AID 1119).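 Also: probe is the protein aXip251-270 applied at 1 µg/mL to compound-printed slides; binding of probe to printed compounds measured as 667 nm fluorescence plus signal to noise.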 The conditions noted are these: higher = more signal, called active from +8 up or from −8 down.
Assay [3] is described as follows: small-molecule binders of probe aNOTCH3, primary screen, biochemical, small-molecule microarray, 635/667 nm fluorescence (AID 1120).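 Also: probe is a biotin-tagged antibody raised against NOTCH3 rather than NOTCH3 protein; score merges spot fluorescence near 667 nm with spot signal to noise.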 The conditions noted are these: higher = more signal.
Assay [4] is described as follows: small-molecule binders of probe aNOTCH2, primary screen, biochemical, small-molecule microarray, 635/667 nm fluorescence (AID 1121).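 Also: score merges feature fluorescence read at 667 nm with its signal to noise.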 The conditions noted are these: higher = more signal.
Assay [5] concerns the target Carbonic anhydrase 2 (Homo sapiens) (UniProt P00918). Nature of the assay: CAII small-molecule binders, profiling panel, biochemical, small-molecule microarray, Alexa647-labelled CAII (AID 1122). The conditions noted are these: CAII-A647 binding fluorescence, higher = more signal.
Assay [6] in a line: COS7 lysate on small-molecule microarray, probe aHis, 635 nm (AID 1123).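 Also: z-score combines 667nm fluorescence intensity with signal-to-noise per printed compound spot.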 The conditions noted are these: COS7 cell lysate, fluorescence, higher = more signal.
A short description of assay [7]: compound binding in COS7 lysate, probe aLAP1, primary screen, cell lysate, small-molecule microarray (AID 1124).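 Also: lysate comes from COS7 cells expressing LAP1 and is applied at 0.3 µg/mL; score merges spot fluorescence near 667 nm with signal-to-noise over triplicate slides.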 The conditions noted are these: probe aLAP1, fluorescence, higher = more signal.
The subject of assay [8] is Sam68 (KHDRBS1). Nature of the assay: Sam68 small-molecule binders, primary screen, biochemical, small-molecule microarray, 635 nm fluorescence (AID 1125).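 Also: score merges 667 nm channel intensity with signal to noise over triplicate slides.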 To be noted: small-molecule microarray binding, higher = more signal.
In assay [9] the test system is Chordin-like protein 2 (CHRDL2). Nature of the assay: CHRDL2 small-molecule binders, primary screen, biochemical, small-molecule microarray, 635 nm fluorescence (AID 1126).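 Also: printed compound slides probed with Chrdl2 protein at 4 µg/mL for 1 h at 4 C; score merges 667 nm emission intensity with signal to noise over three replicate slides.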 The conditions noted are these: small-molecule microarray binding, fluorescence 635 nm; higher = more signal.
The target in assay [10] is Concanavalin-A (Canavalia ensiformis) (UniProt P02866). Nature of the assay: ConA small-molecule binders, primary screen, artefact control for SMM control protein annotation, biochemical, small-molecule microarray, Alexa647 label, 635 nm (AID 1127).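 Also: z combines 667 nm emission intensity with signal-to-noise across three replicate slides.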 The conditions noted are these: ConA-A647 binding fluorescence, higher = more signal.
Assay [11] is described as follows: anti-His antibody binders, primary screen, artefact control for SMM control protein annotation, biochemical, small-molecule microarray, 635 nm fluorescence (AID 1128).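 Also: score merges feature fluorescence with signal-to-noise for each printed compound spot.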 To be noted: anti-His Alexa647 antibody binding, higher = more signal.
Assay [12] has as its system Human papillomavirus type 1a E7 protein (residues 1-88). Description: HPV1a E7 small-molecule binders, primary screen, biochemical, small-molecule microarray, residues 1-88, 635 nm (AID 1129). To be noted: small-molecule microarray binding, fluorescence 635 nm; higher = more signal.
The target of assay [13] is Focal adhesion kinase 1 (Homo sapiens) (UniProt Q05397). Nature of the assay: small-molecule microarray binders of FAK, primary screen, biochemical, 635/667 nm fluorescence, BSA, DTT (AID 1130).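 Also: composite of spot emission at 667 nm and signal to noise over triplicate slides.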 The conditions noted are these: PTK2 binding, 635 nm fluorescence, higher = more signal.
Assay [14] has as its system Fibrinogen (Alexa647-labelled). Nature of the assay: fibrinogen binders on compound microarrays, profiling panel, artefact control for SMM control-protein annotation, biochemical, small-molecule microarray, 635/667 nm fluorescence (AID 1131).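 Also: z-score merges 667 nm fluorescence with per-spot signal-to-noise over triplicate slides.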 To be noted: fibrinogen-A647 binding fluorescence, higher = more signal.
In assay [15] the target is Follistatin (Homo sapiens) (UniProt P19883). Description: follistatin binders on small-molecule microarrays, primary screen, biochemical, small-molecule microarray, 635/667 nm fluorescence (AID 1132). To be noted: FST binding, 635 nm fluorescence, higher = more signal.
The target of assay [16] is Fibroblast growth factor 2 (Homo sapiens) (UniProt P09038). Nature of the assay: FGF2 binders on small-molecule microarrays, primary screen, biochemical, small-molecule microarray, 635/667 nm fluorescence (AID 1133). The conditions noted are these: small-molecule microarray binding, FGF2, fluorescence 635/667; higher = more signal.
Assay [17] in a line: mitochondrial membrane potential change in A549 cells, profiling panel, cell-based, JC-1 fluorescence, basal, 24 h, 100 nL (AID 1138).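 Also: A549 lung adenocarcinoma cells under basal conditions with no added stimulus; test concentration not given here.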 To be noted: higher = more signal.
The subject of assay [18] is Lefty1. Nature of the assay: Lefty1 binders on small-molecule microarrays, primary screen, biochemical, small-molecule microarray, 635/667 nm fluorescence (AID 1139). The conditions noted are these: small-molecule microarray binding, fluorescence 635/667; higher = more signal.
For assay [19], the system named is wheat germ agglutinin (Triticum aestivum), Alexa647-labelled. Nature of the assay: wheat germ agglutinin binders on compound microarrays, profiling panel, artefact control for SMM control-protein annotation, biochemical, small-molecule microarray, 635/667 nm fluorescence (AID 1140).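 Also: score merges 667 nm feature emission with signal to noise over triplicate slides.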 To be noted: WGA-A647 binding, 635 nm fluorescence, higher = more signal.
Assay [20] addresses Luciferin 4-monooxygenase (Photinus pyralis) (UniProt P08659). Description: firefly luciferase enzyme inhibitors, primary screen, biochemical, luminescence, purified enzyme, 2006 set (AID 1141).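 Also: cell-free assay with purified firefly luciferase at 100 ng per well in PBS; test concentration not given here.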 To be noted: SteadyGlo luminescence, 30 min, higher = more signal, called active from +8 up or from −8 down.

Structures are written as SMILES. Active and inactive are the calls of the source.

Chain of Luciferin 4-monooxygenase (Photinus pyralis) (P08659 whole entry, looked up): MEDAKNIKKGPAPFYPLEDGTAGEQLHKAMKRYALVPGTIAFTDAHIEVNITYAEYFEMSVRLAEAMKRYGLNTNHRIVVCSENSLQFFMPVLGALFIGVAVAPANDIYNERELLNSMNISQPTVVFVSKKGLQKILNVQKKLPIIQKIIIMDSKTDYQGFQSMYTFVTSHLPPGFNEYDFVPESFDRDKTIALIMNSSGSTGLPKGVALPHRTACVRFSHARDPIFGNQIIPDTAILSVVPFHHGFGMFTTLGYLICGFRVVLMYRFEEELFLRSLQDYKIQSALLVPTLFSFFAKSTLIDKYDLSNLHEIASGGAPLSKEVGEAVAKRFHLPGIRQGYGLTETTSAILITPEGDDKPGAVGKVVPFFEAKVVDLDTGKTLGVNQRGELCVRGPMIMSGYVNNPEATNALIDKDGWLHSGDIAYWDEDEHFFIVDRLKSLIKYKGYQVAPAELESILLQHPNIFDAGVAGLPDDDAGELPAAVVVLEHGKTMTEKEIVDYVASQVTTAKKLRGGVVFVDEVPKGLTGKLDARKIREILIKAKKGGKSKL
Chain of Focal adhesion kinase 1 (Homo sapiens) (Q05397 whole entry, looked up): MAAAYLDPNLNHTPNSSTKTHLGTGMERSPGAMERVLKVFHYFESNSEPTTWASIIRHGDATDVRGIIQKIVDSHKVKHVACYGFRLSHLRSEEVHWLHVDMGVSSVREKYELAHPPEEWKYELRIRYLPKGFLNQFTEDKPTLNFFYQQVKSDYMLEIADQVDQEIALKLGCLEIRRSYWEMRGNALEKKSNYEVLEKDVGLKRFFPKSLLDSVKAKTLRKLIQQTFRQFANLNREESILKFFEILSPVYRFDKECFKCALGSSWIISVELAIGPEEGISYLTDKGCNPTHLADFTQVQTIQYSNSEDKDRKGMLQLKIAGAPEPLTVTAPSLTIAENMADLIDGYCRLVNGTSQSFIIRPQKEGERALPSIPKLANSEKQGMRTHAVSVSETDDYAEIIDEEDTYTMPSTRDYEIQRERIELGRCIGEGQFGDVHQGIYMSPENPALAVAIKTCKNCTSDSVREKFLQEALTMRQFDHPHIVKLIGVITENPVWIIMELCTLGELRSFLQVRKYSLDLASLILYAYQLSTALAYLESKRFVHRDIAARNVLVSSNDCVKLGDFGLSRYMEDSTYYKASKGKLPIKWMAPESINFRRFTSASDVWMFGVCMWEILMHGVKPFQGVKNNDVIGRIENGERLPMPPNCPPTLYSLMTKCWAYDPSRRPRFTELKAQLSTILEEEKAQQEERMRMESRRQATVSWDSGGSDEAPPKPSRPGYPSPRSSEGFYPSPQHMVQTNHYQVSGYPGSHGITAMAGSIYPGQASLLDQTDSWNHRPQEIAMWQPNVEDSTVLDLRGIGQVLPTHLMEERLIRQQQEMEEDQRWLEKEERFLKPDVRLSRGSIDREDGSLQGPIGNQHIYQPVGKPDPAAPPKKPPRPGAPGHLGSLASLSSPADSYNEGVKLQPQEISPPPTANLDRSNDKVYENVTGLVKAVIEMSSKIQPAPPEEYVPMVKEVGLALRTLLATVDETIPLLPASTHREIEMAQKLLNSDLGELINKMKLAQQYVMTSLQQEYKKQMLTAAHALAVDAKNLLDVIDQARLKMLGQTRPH
Chain of Albumin (Bos taurus) (P02769 whole entry, looked up): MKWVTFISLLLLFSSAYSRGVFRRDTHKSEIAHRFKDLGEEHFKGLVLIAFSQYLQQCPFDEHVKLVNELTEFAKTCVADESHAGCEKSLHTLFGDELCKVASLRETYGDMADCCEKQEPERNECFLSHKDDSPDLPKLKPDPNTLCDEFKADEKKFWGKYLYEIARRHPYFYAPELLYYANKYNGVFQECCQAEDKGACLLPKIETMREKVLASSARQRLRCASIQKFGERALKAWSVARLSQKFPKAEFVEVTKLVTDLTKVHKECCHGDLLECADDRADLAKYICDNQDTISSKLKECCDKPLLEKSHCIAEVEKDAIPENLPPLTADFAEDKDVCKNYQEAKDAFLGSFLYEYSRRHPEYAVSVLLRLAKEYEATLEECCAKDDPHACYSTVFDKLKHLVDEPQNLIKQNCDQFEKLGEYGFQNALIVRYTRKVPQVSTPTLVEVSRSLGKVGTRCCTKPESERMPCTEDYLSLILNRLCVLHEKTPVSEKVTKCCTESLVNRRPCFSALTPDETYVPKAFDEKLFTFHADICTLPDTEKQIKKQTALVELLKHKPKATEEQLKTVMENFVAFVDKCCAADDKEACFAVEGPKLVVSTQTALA
Chain of Concanavalin-A (Canavalia ensiformis) (P02866 whole entry, looked up): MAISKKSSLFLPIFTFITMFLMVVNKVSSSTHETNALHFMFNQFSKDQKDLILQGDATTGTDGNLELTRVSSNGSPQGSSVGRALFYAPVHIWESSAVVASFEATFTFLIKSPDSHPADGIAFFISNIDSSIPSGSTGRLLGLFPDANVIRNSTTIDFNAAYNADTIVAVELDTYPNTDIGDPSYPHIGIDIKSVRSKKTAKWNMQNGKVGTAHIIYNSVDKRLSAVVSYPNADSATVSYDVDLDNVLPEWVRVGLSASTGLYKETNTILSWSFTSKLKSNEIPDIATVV
Chain of Follistatin (Homo sapiens) (P19883 whole entry, looked up): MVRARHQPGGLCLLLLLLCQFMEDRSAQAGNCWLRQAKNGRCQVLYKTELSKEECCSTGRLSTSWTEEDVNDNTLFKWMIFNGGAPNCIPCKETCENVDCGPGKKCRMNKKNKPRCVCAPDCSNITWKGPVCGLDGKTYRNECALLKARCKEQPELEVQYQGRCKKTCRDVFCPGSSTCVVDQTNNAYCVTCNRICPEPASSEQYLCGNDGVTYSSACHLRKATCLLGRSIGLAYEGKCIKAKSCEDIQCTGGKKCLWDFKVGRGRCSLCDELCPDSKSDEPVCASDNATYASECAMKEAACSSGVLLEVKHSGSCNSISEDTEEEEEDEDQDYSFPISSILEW
Chain of Fibroblast growth factor 2 (Homo sapiens) (P09038 whole entry, looked up): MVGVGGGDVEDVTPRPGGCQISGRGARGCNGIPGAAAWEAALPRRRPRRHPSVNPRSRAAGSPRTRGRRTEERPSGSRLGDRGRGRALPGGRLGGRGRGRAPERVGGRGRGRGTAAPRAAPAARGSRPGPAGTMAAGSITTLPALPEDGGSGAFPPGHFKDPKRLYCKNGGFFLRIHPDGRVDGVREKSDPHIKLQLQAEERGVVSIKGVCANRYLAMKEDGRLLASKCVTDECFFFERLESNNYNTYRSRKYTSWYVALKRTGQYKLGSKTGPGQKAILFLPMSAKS

Turning to `COc1ccc(C(=O)Nc2ccc(CN3C(=O)[C@]4(O[C@H](CCn5cc(CCO)nn5)[C@@H]([Si](C)(C)c5ccc(OC)cc5)[C@@H]4C)c4ccccc43)cc2)cc1`, the composite z-score in assay [1] was -0.343; in assay [3], 0.391; in assay [4], -0.0649; in assay [5], 0.697; in assay [6], 0.88; in assay [7], -0.153. Also, the composite z-score stood at 1.32 in assay [8]; 0.276 in assay [9]; 1.15 in assay [10]; 0.748 in assay [11]; 1.13 in [12]; 0.203 in assay [13]. The composite z-score in assay [14] is 0.92; in assay [15], 0.867; in [16] it was 1.57; in assay [18] it was 0.426; in [19] it was 0.798. Moreover, the composite Z-score in assay [2] was -0.213 (inactive). Moreover, the results for the z-score in assay [17] and in [20] were 1.14 and -1.26 (inactive), respectively.

Consider `O=C/C=C/c1ccccc1Cl`, for which the composite z-score in assay [1] is 0.95; in [3], -0.0259; in assay [4] it was -0.0866; in [5] it was 0.408; in assay [6], 0.333; in assay [7], 0.399. Also, the composite z-score in [8] is -0.764; in [9], -0.768; in assay [10] it was 0.0241; in assay [11], -0.761; in [12], -0.836; in [13], 0.878. The composite z-score is 0.0503 in assay [14]; 0.0323 in assay [15]; -0.517 in assay [16]; -0.239 in [18]; 0.687 in assay [19]. Also, the composite Z-score in [2] is -0.02 (inactive). The results for the z-score in assay [17] and in [20] were 0.653 and -2.21 (inactive), respectively.

In the case of `COC(=O)[C@@]1(Cc2ccccc2)[C@H]2c3cc(C(=O)N4CCCC4)n(CCN4CNCC4=O)c3C[C@H]2CN1C(=O)c1ccccc1`, the composite z-score in [1] is 0.963; in assay [3] it was 0.119; in assay [4], -0.173; in assay [5], 0.924; in assay [6], 3.04; in assay [7], 0.808. For the same molecule, the composite z-score in assay [8] was 0.28; in assay [9], -0.634; in [10] it was 1.2; in assay [11] it was 0.361; in assay [12] it was 1.21; in assay [13], 1.72. In addition, the composite z-score was 0.728 in [14]; 0.257 in assay [15]; -0.709 in assay [16]; -0.0783 in [18]; 0.342 in assay [19]. For the same molecule, in assay [2], the composite Z-score was 0.0178 (inactive). The z-score in [17] is 0.791; in assay [20] it was 2.42 (inactive).

Take `COCCCNC(=O)[C@@H]1c2ccccc2C(=O)N(CC23CC4CC(CC(C4)C2)C3)[C@H]1c1ccc(CO)cc1`: the composite z-score in [1] is -0.507; in [3], 0.28; in [4], -0.0232; in [5], 0.449; in [6], 1.34; in [7] it was 0.334. The composite z-score is 1.27 in assay [8]; -0.0949 in assay [9]; -0.171 in [10]; -0.348 in assay [11]; 0.816 in assay [12]; 0.412 in assay [13]. The composite z-score in [14] was -0.434; in assay [15], 1.39; in assay [16], 0.875; in [18], 0.19; in assay [19], 0.728. The composite Z-score in assay [2] was 0.309 (inactive). Further, the z-score in assay [17] is -0.648; in assay [20], 0.438 (inactive).

As for `CC(C)[Si](OCCCNS(=O)(=O)c1ccc(Br)cc1)(C(C)C)C(C)C`, the composite z-score in assay [1] was 0.406; in [3], 0.107; in assay [4], -0.0877; in assay [5] it was 0.0774; in [6] it was 0.468; in [7], 0.194. The composite z-score in [8] was 1.33; in [9], 0.29; in assay [10] it was 1.08; in [11], 0.479; in [12], 1.04; in assay [13] it was 0.339. The composite z-score is 0.348 in assay [14]; 0.928 in assay [15]; 0.828 in assay [16]; 0.513 in assay [18]; 0.622 in assay [19]. Also, the composite Z-score in assay [2] was -0.495 (inactive). Moreover, the z-score in [17] was -0.87; in assay [20], -1.22 (inactive).
